Measured values from PubChem BioAssay (NCI).
Compounds without any hit were thinned out: in the full panel of roughly 79,000, 15% have a hit. Active and inactive are the calls of the source. No stated cut-off is given here; in the data, active means growth inhibition above about 70%; inactive means the rest. Where a SMILES comes first, the peptide text is derived from it. The star is where a group is joined. Cbz = O=C(OCc1ccccc1)*

Assay: NCI Yeast Anticancer Drug Screen. Data for the bub3 strain (AID 167)
Details: S. cerevisiae bub3 mutant strain, at 50.0 µM, active compounds read high
Summary of the method: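 Growth of a checkpoint-deficient yeast mutant is measured after compound exposure. Values represent inhibition relative to vehicle.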

| Structure (SMILES) | growth inhibition |
| --- | --- |
| ClC1CC/C=C\CC/C=C/CCC1Cl (stereo unspecified) | 29.2% (inactive) |
| CCOc1ccc2nc(NC(=O)C(=O)C3C(=O)C(CC4C(=O)c5ccccc5C4=O)C(=O)CC3(C)C)sc2c1 (stereo unspecified) | -29.4% (inactive) |
| CCOC(=O)c1cccc(OCC)c1 | 3.5% (inactive) |
| CCc1ccccc1NC(=O)NCC(C)C | 2.7% (inactive) |
| CCNC(=O)Nc1ccccn1 | -5.05% (inactive) |
| NC(=O)N/N=C/c1cccc2ccccc12 | 4.05% (inactive) |
| CSc1nc(SC)c2cnn(C3OC(CO)C(O)C3O)c2n1 (stereo unspecified) | 16.4% (inactive) |
| O=C(NO)C(=O)Nc1ccc(Cl)cc1[N+](=O)[O-] | 49.1% (inactive) |
| O=c1c(-c2ccccc2)c(O)on1/C=C1/C=CC=N1 | 7.2% (inactive) |
| CC(=O)OC12C=CC(=O)N1c1ccccc1C(=O)O2 (stereo unspecified) | 13.8% (inactive) |
| O=c1c2ccccc2nc(-c2ccc(Br)cc2)n1NC1OC(CO)C(O)C(O)C1O (stereo unspecified) | -9.15% (inactive) |
| COC(=O)N/N=C(/c1nc2ccc([N+](=O)[O-])cc2[nH]c1=O)C(O)c1ccc(OC)c(OC)c1 (stereo unspecified) | 26.5% (inactive) |
| C=CC(CO)N(CC)CC (stereo unspecified) | 1.8% (inactive) |
| CC(C)(C)[Si](C)(C)OCC1OC(n2cc(I)c(=O)[nH]c2=O)C(O[Si](C)(C)C(C)(C)C)C1O[Si](C)(C)C(C)(C)C (stereo unspecified) | 11.9% (inactive) |
| CC1(C2c3ccccc3CC2OC2CCCCO2)CO1 (stereo unspecified) | -5.75% (inactive) |
| O=C(NC(CSC(=O)OCc1ccccc1)C(=O)Oc1ccc([N+](=O)[O-])cc1)OCc1ccccc1 (stereo unspecified) | -0.45% (inactive) |
| O=C1/C(=C/C=C/c2ccccc2)CCC1CNc1ccc(Br)cc1 (stereo unspecified) | -15.4% (inactive) |
| COc1ccc2c(c1)C1=C(CC2)C(=O)OC1=O | 5.05% (inactive) |
| COC(=O)C(NC(=O)C(C)NC(=O)C1CCCN1C(=O)CNC(=O)C(CO)NC(=O)C(NC(=O)OCc1ccccc1)C(C)O)C(C)O (stereo unspecified) (Cbz-TSGPAT-OMe; configuration not given here) | -7.8% (inactive) |
| CC(=O)C(C(C)=O)[N+](=O)[O-].CC(=O)C(C(C)=O)[N+](=O)[O-].[Cu] | 23.6% (inactive) |
| CN(C)CCCNc1ccc2nnn3c4ccc([N+](=O)[O-])cc4c(=O)c1c23 | 65.7% (inactive) |
